Most compounds without a hit are left out; they make up all but 2.4% or so of the library.
GLS inh: qHTS for Inhibitors of Glutaminase (GLS); Glutaminase kidney isoform, mitochondrial (Homo sapiens), O94925; GLS enzymatic activity, qHTS titration; 410,000 tested, 0.21% active; Potency, µM (top dose mostly 45.5 µM), usual class: inhibitors
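Two-point fluorescence kinetic (t0, 30 min RT) for hKGA; glutamate detected via glutamate oxidase–HRP–Amplex Red. Substrate: 1 mM L-glutamine solution; buffer 45 mM KH2PO4, pH 8.2.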
Pol eta inh-1: qHTS for Inhibitors of Polymerase Eta; recombinant Pol eta, fluorescent DNA replication assay; DNA polymerase eta (Homo sapiens), Q9Y253; 390,000 tested, 1.2% active; Potency, µM (highest dose often 114 µM), usual class: inhibitors
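Pol eta (10 nM) was preincubated with compounds for 15 min at room temperature, after which fluorescent replication substrate (50 nM final) was added to start the reaction. Fluorescence was read kinetically at 0 and 10 min.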
POLI inh: qHTS for Inhibitors of Polymerase Iota. Pol iota fluorescent replication assay, 10 min. Potency, µM (titrated, usually from 115 µM), usual class: inhibitors. 390,000 tested, 1% active
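Pol iota at 10 nM preincubated 15 min with compounds at room temperature; reaction started with fluorescent substrate, 50 nM final. Fluorescence read kinetically at 0 and 10 min; buffer-only wells as negative control.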
Pol beta inh: qHTS Assay for Inhibitors of DNA Polymerase Beta. P06746. 340,000 tested, 1.3% active. Pol beta primer extension/strand displacement, fluorescence kinetic. Potency, µM (doses to about 114 µM), hits mostly inhibitors. AID 485314, 2010
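Values derive from four-parameter Hill fits of normalized kinetic data: reads at 0 and 10 min following addition of 50 nM substrate to 10 nM Pol beta preincubated 15 min with compound.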
GCN5L2 inh: qHTS Assay for Inhibitors of GCN5L2; AID 504327, 2011; 390,000 tested, 0.21% active; Potency, µM (titrated, usually from 58.9 µM), actives largely listed as inhibitors; GCN5L2 HAT assay, ThioGlo1 CoA-SH fluorescence
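GCN5L2 (20nM final) in 50mM HEPES, 0.1mM EDTA pH 7.5, 0.01% Tween-20 was preincubated 15 min at room temperature with compound, then given ThioGlo1 (50uM), H3(1-25) peptide (75uM) and acetyl-CoA (70uM); CoA-thiol fluorescence (Ex340/Em540) was read at 0 and 20 min.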
Pol kappa inh-1: qHTS for Inhibitors of Polymerase Kappa; DNA polymerase kappa (Homo sapiens), Q9UBT6; purified Pol kappa, fluorescent DNA synthesis assay, 10 min; Potency, µM (series often up to 107 µM), actives largely listed as inhibitors; 400,000 tested, 0.53% active; AID 588579, 2011
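First, compounds were pin-transferred onto 10 nM Pol kappa. After 15 min at room temperature, substrate was added to 50 nM final. Fluorescence was then measured kinetically at 0 and 10 min.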
GALK inh confirm: Confirmation Assay for Inhibitors of Human Galactokinase (GALK). shares compounds with Pol eta inh-1. purified GALK, Kinase-Glo ATP depletion luminescence. Potency, µM (highest dose often 115 µM), usual class: inhibitors. 150 tested, 70% active. AID 2015, 2009
GALK redox cs: Confirmatory Assay for Inhibitors of Human Galactokinase (GALK): Phenol-HRP redox assay counterscreen; shares compounds with Pol eta inh-1; AID 2035, 2009; 150 tested, 40% active; Potency, µM (doses to about 115 µM), hits mostly inhibitors; Phenol red-HRP H2O2 redox cycling, absorbance 600 nm
HEK293 viability: Secondary Assay for Inhibitors of Human Galactokinase (GALK): HEK-293 Cell Viability Assay | shares compounds with Pol eta inh-1 | HEK-293 viability, ATP luminescence (CellTiter-Glo), 24/48 h | Potency, µM (titrated, usually from 46.1 µM), most hits filed as inhibitors | 170 tested, 10% active | AID 2547, 2010
Pol kappa inh-2: qHTS for Inhibitors of Polymerase Kappa: Confirmatory Assay for Cherry-picked Compounds; Potency, µM, most hits filed as inhibitors; 920 tested, 76% active; shares compounds with Pol eta inh-1; purified Pol-kappa, fluorescent strand-displacement substrate; AID 720501, 2013
Pol eta inh-2: qHTS for Inhibitors of Polymerase Eta: Confirmatory Assay for Cherry-picked Compounds; Pol eta primer extension, TAMRA/BHQ fluorescence, 10 min; 2,600 tested, 64% active; Potency, µM, usual class: inhibitors; shares compounds with Pol eta inh-1; AID 720502, 2013
Hits are given with their value; i = inactive; ? = inconclusive; nt = no result given. Calls follow the shape of the dose curve; as a rule, active = well fitted curve in the direction sought with a large enough effect; inconclusive = small, poorly fitted or top-dose-only effect, or another doubt; inactive = no such curve, though single readings can be large; an effect the other way counts as inactive or inconclusive.

SMILES	GLS inh	Pol eta inh-1	POLI inh	Pol beta inh	GCN5L2 inh	Pol kappa inh-1	Pol kappa inh-2	Pol eta inh-2	others
COc1ccc(N2Cc3cccc(C(=O)Nc4cc(C)cc(C)c4)c3C2=O)cc1	i	79µM	71µM	10µM	i	?	42	?
Cc1cc(=O)oc2c(CN3CC(C)OC(C)C3)c(O)c(Cl)cc12 (stereo not given)	i	20µM	35µM	14µM	i	?	?	?
Cc1cccc(NC(=O)c2c(NC(=O)C(F)(F)F)sc3c2CCCCC3)c1	i	45µM	?	?	?	i	67	nt
O=C1CCC2=C1C1(CCCC1)N=C(Nc1nc3ccccc3o1)N2	nt	nt	nt	nt	nt	nt	nt	nt	HEK293 viability=i
CCOC1=C/C(=C/c2c(N)n3nc(-c4ccccc4)sc3nc2=O)C=CC1=O	i	28µM	?	35µM	i	?	nt	?
O=C(Nc1cccc(Cl)c1)c1c(NC(=O)C(F)(F)F)sc2c1CCCC2	i	25µM	?	?	?	i	nt	?
COC(=O)CNC(=O)C1Nc2ccccc2C2C=CCC12 (stereo not given)	i	?	?	nt	nt	i	nt	nt
O=C1CC(c2ccccc2)CC2=C1C1(CCCCC1)N=C(Nc1nc3ccccc3o1)N2 (stereo not given)	nt	nt	nt	nt	nt	nt	nt	nt	HEK293 viability=i
Cc1cnc(C(=O)NCC(=O)Nc2ccccc2Br)cn1	i	31.6µM	17.8µM	nt	i	?	?	?
CCCCN(CCC#N)c1ccc(/C=C/c2ccnc3ccccc23)cc1	nt	nt	i	nt	nt	i	nt	nt
Cc1c(C(=O)N2CCCC2)sc(NC(=O)c2ccc(Cl)cc2)c1C#N	i	i	i	i	i	i	nt	nt	GALK inh confirm=?;GALK redox cs=i;HEK293 viability=i
O=C1NC(=S)S/C1=C\c1cc(Cl)cc(Cl)c1O	i	35µM	32µM	nt	nt	?	24	nt
CC(=O)c1ccc(S(=O)(=O)N(CCCO)Cc2cc3cc(C)ccc3[nH]c2=O)cc1	i	50µM	?	40µM	i	i	nt	60
Oc1ccccc1C1C=C(c2ccc3c(c2)OCO3)NC(c2cccc(Br)c2)N1 (stereo not given)	nt	nt	?	nt	nt	i	nt	nt
CC(C(=O)NC1C(=O)N2C(C(=O)O)=C(CSc3nnnn3C)CSC12)n1cc(Br)cn1 (stereo not given)	i	32µM	?	18µM	i	?	nt	?
Cc1ccc2nc(Cl)c(/C=N/Nc3ccc(C(=O)O)cc3)cc2c1	?	22µM	i	i	i	?	nt	27
CCCCCCCCCC[n+]1ccc(/C=C/c2c(C)[nH]c3ccccc23)c2ccccc21	nt	nt	i	nt	nt	?	nt	nt
O=C(Cn1c(=O)n(Cc2ccco2)c(=O)c2c3c(sc21)CCCC3)Nc1ccccc1	i	i	?	i	i	i	nt	nt
C#CCOCCOCCOCCNc1nc(N2CCN(C(=O)CCCCCCCCCCNC(=O)[C@H](CCCCN)n3cc(CCO)nn3)CC2)nc(N2CCN(C(=O)CCCCCCCCCCNC(=O)[C@H](CCCCN)n3cc(CCCC(=O)O)nn3)CC2)n1	i	i	?	nt	i	i	nt	nt
CCOc1ccc(NC(=O)Cn2c(C)cc3ccccc3c2=O)cc1	i	i	i	i	i	i	nt	nt
O=c1[nH]c(/C=C\c2cccc(O)c2)nc(O)c1[N+](=O)[O-]	i	i	?	i	i	i	nt	nt
O=C(CSCc1ccccc1)N1CCN(S(=O)(=O)c2ccc(F)cc2)CC1	i	i	i	i	i	i	nt	nt	GALK inh confirm=i;GALK redox cs=i;HEK293 viability=i
CCCCNC(=S)N1CCN(C(c2ccccc2)c2ccccc2)CC1	i	i	i	i	i	i	nt	nt
CC1CCN(C(=O)COC(=O)c2ccc([N+](=O)[O-])o2)CC1	i	50µM	50µM	nt	i	i	nt	?
N=C(N)SCc1ncccc1O	i	i	50µM	i	i	i	nt	?
SMILES	GLS inh	Pol eta inh-1	POLI inh	Pol beta inh	GCN5L2 inh	Pol kappa inh-1	Pol kappa inh-2	Pol eta inh-2	others
CCOC(=O)C1=C(C)OC2(O)c3ccccc3C(=O)C12O (stereo not given)	i	40µM	1.6µM	i	i	i	nt	nt	GALK inh confirm=27µM;GALK redox cs=19µM;HEK293 viability=i
Cc1ccccc1OCCSc1nc2ccc(NC(=O)c3cccs3)cc2s1	i	i	i	i	i	i	nt	nt
COc1cccc(CNCCO)c1OCc1ccc(Cl)cc1	i	i	i	i	i	i	nt	nt
O=C(/C=C/c1ccco1)NC(=S)NNC(=O)c1ccco1	i	50.1µM	?	?	i	i	?	nt
COc1ccc2c(c1)C/C(=C\c1ccc(N(C)C)cc1)C2=O	nt	nt	i	nt	nt	i	nt	nt
NCCO	i	nt	nt	nt	nt	nt	nt	nt
Cc1ccccc1N1C(S)=C(C#N)C(=O)NC1c1ccco1 (stereo not given)	i	28.2µM	22.4µM	28.2µM	i	i	nt	?
O=C(O)c1cccc(NS(=O)(=O)c2ccc(-c3ccc(S(=O)(=O)Nc4cccc(C(=O)O)c4)cc3)cc2)c1	?	?	?	?	i	50µM	21	?
Cc1cc(C)c(C(=O)/C=C/c2ccco2)c(=O)[nH]1	?	56µM	?	14µM	i	?	nt	85
O=[N+]([O-])c1ccc2c([N+](=O)[O-])ccc3c2c1CC3	i	14.1µM	nt	nt	nt	nt	nt	75.7
Cc1ccc(C(=O)OCC(=O)c2ccc(CC(=O)N3CCOCC3)s2)cc1C	i	13µM	22µM	nt	i	79µM	nt	?

Screening results from PubChem.
